Experimental data as given in PubChem BioAssay (NCATS).
Inconclusive results are not listed. Active and inactive are the calls of the source. Unless noted, calls follow the shape of the dose curve; as a rule, active = well fitted curve in the direction sought with a large enough effect; inconclusive = small, poorly fitted or top-dose-only effect, or another doubt; inactive = no such curve, though single readings can be large; an effect the other way counts as inactive or inconclusive.

Legend:
[1] = Cellular Toxicity (caspase-3) Mesangial (AID 660); conditions: mesangial cells, normalized: DMSO 0%, 100 µM tamoxifen 100%; series mostly up to 91.7 µM;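 also: combined caspase 3 and 7 activity read by Caspase-Glo luminescence; cells exposed to compound for 16 h before the caspase read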
Summary of the method: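 Caspase 3/7 activation measured by Caspase-Glo 3/7 luminescence (20 min, room temperature) following 16 h exposure of mesangial cells (1000/well); AC50 from Hill-equation fit, normalized to DMSO and 100 uM tamoxifen.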

[2] = Cellular Toxicity (caspase-3) SK-N-SH (AID 661); conditions: SK-N-SH caspase-3 activation, qHTS, DMSO as zero, staurosporine as full; series mostly up to 91.7 µM
Summary of the method: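 Caspase 3/7 activation was read by luminogenic substrate cleavage after 16 hour treatment of SK-N-SH cells. Signal was scaled between DMSO and 10 uM staurosporine, and concentration-response data were fitted with the Hill equation for AC50.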

[3] = Cellular Toxicity (caspase-3) H-4-II-E (AID 663); conditions: H-4-II-E rat hepatoma, scaled: DMSO 0%, 100 µM tamoxifen 100%; series mostly up to 92.2 µM;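 also: cells exposed to compound for 16 hr before readout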
Summary of the method: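 H-4-II-E rat hepatoma, 1500 cells/well, 5 hr settle at 37 °C; compound 16 hr, 37 °C, complete medium; Caspase-Glo 3/7, 20 min RT; luminescence. DMSO = 0%, 100 uM tamoxifen = 100%; Hill-equation AC50.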

[4] = Cellular Toxicity (caspase-3) Hek293 (AID 664); conditions: HEK293 caspase-3 activation, DMSO = 0%, 100 µM tamoxifen = 100%; series mostly up to 92.2 µM;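 also: cells exposed to compound for 16 h at 37 °C before readout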
Summary of the method: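 Concentration-response qHTS: caspase 3/7 activation measured by luminescent aminoluciferin substrate cleavage after 16 h compound exposure of Hek 293 cells. AC50 from Hill equation, with DMSO as basal and 100 uM tamoxifen as 100%.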

[5] = Cellular Toxicity (caspase-3) N2a (AID 665); conditions: N2a cells, luminescence, normalized: DMSO 0%, 10 µM staurosporine 100%; series mostly up to 92.2 µM;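 also: compound exposure lasted 16 h at 37 °C before readout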
Summary of the method: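 Caspase-3/7 activation measured as luminescence from Caspase-Glo reagent (1 h, room temperature) after 16 h compound exposure of mouse N2a cells. AC50 values from Hill-equation concentration-response, scaled between DMSO and 10 uM staurosporine.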

[6] = Cellular Toxicity (caspase-3) NIH 3T3 (AID 666); conditions: NIH 3T3 caspase-3 activation, apoptosis/toxicity, 0% DMSO, 100% is 100 µM tamoxifen; series mostly up to 92.2 µM;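 also: caspase signal read after 16 h compound exposure; 0% = DMSO basal and 100% = 100 µM tamoxifen stimulation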
Summary of the method: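 Caspase-Glo 3/7 luminescence reported caspase activation in 1000 NIH 3T3 cells/well after 16 h compound exposure at 37 C. DMSO set basal and 100 uM tamoxifen set 100% stimulation; concentration-response modeled with the Hill equation for AC50.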

[7] = Cellular Toxicity (caspase-3) Renal Proximal Tubule (AID 667); conditions: renal proximal tubule cells, primary cells freshly taken from rat, solvent-only wells 0%, staurosporine 100%; series mostly up to 91.7 µM;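 also: cells exposed to compound for 16 hours at 37 °C before detection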
Summary of the method: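 In qHTS format, rat primary proximal tubule cells seeded at 1000 per well are exposed to compounds for 16 hours at 37 °C. An increase in Caspase-Glo 3/7 luminescence indicates caspase activation.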

[8] = Cell Viability - LYMP2-001 (AID 921); conditions: LYMP2-001 lymphoblastoid cell viability; series mostly up to 92.2 µM;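 also: 0% = DMSO only and full inhibition = tetraoctylammonium bromide control wells; nearly all actives have a fitted effect of over 70% in size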
Summary of the method: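 qHTS, 1536-well; lymphoblastoid cells, 24 hr compound, 37 C; ATP by CellTiter-Glo, 30 min RT; luminescence; Hill-fit AC50.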

[9] = MultiTox-Fluor Cytotoxicity Assay - LYMP1-001 - Dead Cells (AID 946); conditions: LYMP1-001 lymphoblastoid cells, dead-cell protease fluorescence; series mostly up to 92.2 µM
Summary of the method: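 Cytotoxicity as increased dead-cell protease fluorescence (bis-AAF-R110, 485/520 nm), read 60 min after MultiTox-Fluor reagent. Human lymphoblastoid line exposed 16 h; Hill-fitted AC50, with DMSO as 0% and 15 uM tetraoctylammonium bromide as 100%.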

[10] = MultiTox-Fluor Cytotoxicity Assay - LYMP1-001 - Live Cells (AID 947); conditions: LYMP1-001 lymphoblastoid cells, live-cell protease fluorescence viability; series mostly up to 92.2 µM;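 also: 0% = DMSO only and full inhibition = tetraoctylammonium bromide control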
[11] = Cell Viability - LYMP1-002 - Assay at 16 hr (AID 948); conditions: LYMP1-002 lymphoblastoid cell viability; series mostly up to 92.2 µM;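 also: 0% = DMSO alone and full effect = 92 µM tetraoctylammonium bromide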
Summary of the method: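 Acute cytotoxicity is scored as a concentration-dependent fall in intracellular ATP in a human lymphoblastoid line (LYMP1-002) after 16 hr compound exposure at 37 C, measured by luciferase luminescence.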

[12] = MultiTox-Fluor Cytotoxicity Assay - LYMP1-002 - Live Cells (AID 955); conditions: LYMP1-002 lymphoblastoid live-cell protease fluorescence viability; series mostly up to 46.1 µM; also: % is scaled to controls: 0 for no effect and ±100 for the full control effect
Summary of the method: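 After 16 h compound exposure at 37 C, live LYMP1-002 lymphoblastoid cells (2500/well) were quantified by cleavage of cell-permeant GF-AFC substrate, read at 405/510 nm after 60 min. Concentration-response fitted with Hill equation for AC50.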

[13] = MultiTox-Fluor Cytotoxicity Assay - LYMP1-003 - Dead Cells (AID 961); conditions: LYMP1-003 lymphoblastoid cells, dead-cell protease fluorescence; series mostly up to 92.2 µM; also: nearly all actives have a fitted effect of over 70% in size
Summary of the method: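 Dead-cell protease release, detected as bis-AAF-R110 fluorescence at 485/520 nm, was measured in LYMP1-003 cells after 16 h compound treatment at 37 C. AC50 values came from Hill-modeled qHTS curves normalized to DMSO (0%) and 15 uM tetraoctylammonium bromide (100%).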

[14] = MultiTox-Fluor Cytotoxicity Assay - LYMP1-003 - Live Cells (AID 962); conditions: LYMP1-003 lymphoblastoid cells, MultiTox-Fluor live-cell protease fluorescence; series mostly up to 92.2 µM;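 also: 0% = DMSO only and full loss = 92 µM tetraoctylammonium bromide; cytotoxic hits lower the live-cell protease signal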
Summary of the method: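 Live-cell protease activity (GF-AFC substrate, 405/510 nm, 60 min at room temperature) after 16 h, 37 C compound exposure of human lymphoblastoid LYMP1-003 cells; concentration-response fitted to the Hill equation for AC50.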

[15] = Cell Viability - LYMP1-003 - Assay at 24 hr (AID 963); conditions: LYMP1-003 lymphoblastoid cell viability; series mostly up to 92.2 µM;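 also: plate controls were DMSO only for no effect and tetraoctylammonium bromide positive control for full effect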
Summary of the method: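 Concentration-response qHTS: ATP loss measured by CellTiter-Glo luminescence after 24 h compound exposure at 37 C. Cells were LYMP1-003 human lymphoblastoid, 2500 per well. AC50 derived via standard Hill equation modeling.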

[16] = qHTS assay for small molecule agonists of the antioxidant response element (ARE) signaling pathway measured by Nrf2-dependant transcriptional activity (AID 720636; active = well fitted curve in the direction sought with a large enough effect in the repeat runs; an effect the other way counts as inactive or inconclusive;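 also: HepG2 cells with an ARE-driven luciferase reporter; % of control where 0% means no effect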); conditions: ARE-luc HepG2, Nrf2 luciferase reporter, 16 h; series mostly up to 92.4 µM
Summary of the method: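 First, ARE-luc HepG2 cells attached for 6 hr at 37 C in 1% dialyzed FBS medium. Next, compound or DMSO was added and incubated 16 hr. Finally, ONE-Glo reagent was added and luminescence measured after 30 min.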

[17] = qHTS assay for small molecule antagonists of the retinoid-related orphan receptor gamma (ROR-gamma) signaling pathway - cell viability counter screen (AID 720652; active = well fitted curve in the direction sought with a large enough effect in the repeat runs; an effect the other way counts as inactive or inconclusive;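 also: CHO reporter cells with doxycycline-induced ROR-gamma expression; compound exposure lasted 16 hr before ATP read; % is scaled to controls: 0 for no effect and ±100 for the full control effect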); conditions: RORgamma reporter cell line viability counter screen; series mostly up to 92.2 µM
Summary of the method: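 Cytotoxicity counter screen: intracellular ATP (CellTiter-Glo luminescence) measured in the doxycycline-induced CHO RORE-luciferase reporter line after 16 hr compound exposure at 37 C, 5% CO2.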

[18] = qHTS assay for small molecule agonists of the antioxidant response element (ARE) signaling pathway measured by Nrf2-dependant transcriptional activity - cell viability counter screen (AID 720653; active = well fitted curve in the direction sought with a large enough effect in the repeat runs; an effect the other way counts as inactive or inconclusive; also: % is scaled to controls: 0 for no effect and ±100 for the full control effect); conditions: ARE-bla HepG2 viability, CellTiter-Glo ATP luminescence, 16 h; active compounds read low
Summary of the method: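 ARE-bla HepG2 cells treated with compounds for 16 h at 37C; this counter screen measures viability as intracellular ATP by CellTiter-Glo luminescence after 30 min at room temperature.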

[19] = qHTS assay for cell viability of HEK293 cells (AID 743288); conditions: ATP luminescence (CellTiter-Glo), 18 h, active compounds read low; also: % is scaled to controls: 0 for no effect and ±100 for the full control effect; nearly all actives have a fitted effect of over 50% in size
Summary of the method: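 Quantitative high-throughput screen: compounds were pinned onto parental HEK293 cells (2,000 per well) after a minimum 5 h settling at 37 C, incubated 18 h at 37 C, and intracellular ATP measured by luciferase luminescence.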

[20] = qHTS assay for cell viability of the p53RE-bla HCT-116 cell line (AID 743292); conditions: p53RE-bla HCT-116 viability, ATP luminescence, 16 h; series mostly up to 95 µM; also: % is scaled to controls: 0 for no effect and ±100 for the full control effect; nearly all actives have a fitted effect of over 55% in size
Summary of the method: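 Quantitative high-throughput format: compounds in DMSO were pinned onto p53RE-bla HCT-116 cells (4,000/well) and incubated 16 h at 37 C. Total intracellular ATP, read by CellTiter-Glo luminescence, reflects viable cell number.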

Measured: max response

CN(C)CCOC(c1ccccc1)c1ccccc1 (tested in a mixture with another compound)
inactive: [1] | [2] | [3] | [4] | [5] | [6] | [7] | [8] | [9] | [10] | [11] | [12] | [13] | [14] | [15] | [16] | [17] | [18] -6.81% | [19] 3.64% | [20]
